# Screens deposited in PubChem BioAssay by Broad Institute.
# aSyn UTR act = Activators working through SNCA 5'UTR binding (MLPCN); alpha-synuclein 5'UTR reporter, activators screen; activity score, % (tested at 7.5 µM), hits read low; hit rate 7.1% among 300,000; in the data active means activity score below about -60%
# * hit, by the source's call. The list is a sample of the results.
SMILES,aSyn UTR act
O=C(c1ccc(F)cc1)n1ccc(-c2cnc(-c3ccccc3)s2)n1,-124*
Fc1ccc(-c2nnc(SCc3cccnc3)o2)cc1,-76*
CN1CCN(c2ccc(-c3ccnn3C(=O)Nc3ccccc3)cc2)CC1,-72*
Cc1nc(-c2ccc(C(=O)Nc3cccc(Br)c3)cc2)cs1,-143*
Nc1ccccc1C(=O)NNC(=O)C(=O)/C=C(\O)c1ccccc1,-139*
O=[N+]([O-])c1cc(Cl)cc(/C=N\Nc2ccccn2)c1O,90
CC(C)Cc1ccc(/C=C/C(=O)N2CCCCC2)cc1,-121*
Cc1nn(-c2ccccc2)c2sc(C(=O)N3CCOCC3)cc12,-87*
Cc1ccc(-c2noc(-c3ccno3)n2)cc1,-126*
O=C(/C=C/c1ccccc1)C1=C(O)C(=O)N(CCO)C1c1ccccc1[N+](=O)[O-] (stereo unspecified),-62*
COCCn1c(C)cc(C2=NNC(=Nc3ccccc3F)SC2)c1C,91
COCCN(C(=O)c1ccccc1F)c1nc(-c2ccc(OC)cc2)cs1,-73*
Cc1ccc(-c2cc(C(=O)N3CCN(c4ccccc4O)CC3)c3ccccc3n2)o1,-81*
Cc1c(C(=O)Nc2cccnc2)oc2ccc(Br)cc12,-246*
COc1ccc(NC(=O)NCCC2=CCCCC2)cc1,-131*
Cc1nn(-c2ccccc2)c(Cl)c1/C=N/Nc1nc2ccccc2n1C,-121*
COc1ccccc1C(=O)/C=C/c1ccc(N2CCCCC2)c([N+](=O)[O-])c1,-216*
C/C(=N\Nc1cccc([N+](=O)[O-])c1)c1cc(F)ccc1O,-131*
Cc1c(C(=O)N/N=C/c2c(O)ccc3ccccc23)nnn1-c1nonc1N,63
Cc1cc(NCc2ccccn2)ccc1Br,-198*
Nc1ccc(Nc2nc(-c3ccncc3)cs2)cc1,-135*
COc1ccc(C2=NN(S(C)(=O)=O)C(c3cccs3)C2)cc1 (stereo unspecified),-95*
O=[N+]([O-])c1cc(/C=N/N2CCCCC2)ccc1Cl,-89*
O=C(CSc1ccccc1)Nc1ccc2sccc2c1,-78*
N/C(Cc1ccc(Cl)cc1Cl)=N\OC(=O)c1ccccc1F,-72*
SMILES,aSyn UTR act
COc1ccc(/C=C/C(=O)c2cc(F)ccc2OC(=O)c2ccccc2)cc1OC,67
Cc1ccnc(NC(=O)/C=C/c2cccs2)c1,-77*
Nc1ccc2nc3c(c(Cl)c2c1)CCCC3,-88*
COc1ccc(-c2cn(Cc3ccc(C(=O)c4ccccc4)cc3)nn2)cc1,-161*
CS(=O)(=O)NCc1ccc(C(=O)NCCOc2ccccc2)cc1,-120*
COC(=O)c1ccc(/C=C/C(=O)c2cccc(OC)c2)cc1,-71*
Oc1[nH]c2ccccc2c1N=Nc1cccc(Cl)c1,-87*
Cc1ccc(C(=O)Nc2ccc3c(c2)CCC3)o1,-134*
CCCCCc1ccc(-c2ccc(/C=C/C(=O)O)cc2)nc1,79
COc1ccccc1N1CCN(/N=C/C(Cl)=C/c2ccccc2)CC1,-159*
Cc1ccc(-n2c(C)cc(C(=O)COC(=O)c3ccc[nH]c3=O)c2C)cc1,-122*
CN(C)S(=O)(=O)c1ccc(C(=O)Nc2ccccn2)cc1,-70*
O=C(Nc1ccc2oc(-c3cccnc3)nc2c1)c1ccc(Br)o1,-113*
COc1ccc(CNc2nc3nc(C)c(Cl)c(C)n3n2)cc1,-65*
CCCCNC(=O)CSc1nc2ccc(N3CCOCC3)cc2c(=O)n1CCc1ccccc1,-92*
O=C(C[n+]1cn(C(F)F)c2ccccc21)c1ccc(OC(F)F)cc1,-129*
O=C(NCC(=O)N1CCN(c2ncccn2)CC1)c1cccs1,-66*
Cc1cccc(OCC(=O)O/N=C(\N)c2ccccn2)c1,-116*
Cc1ccc(NC(=O)C2CC3CCC2C3)c(Br)c1 (stereo unspecified),-110*
Cn1c(SC/C=C/c2ccccc2)nnc1-c1cnccn1,-63*
Cc1ccc(COc2ccc(C)nc2[N+](=O)[O-])cc1,-118*
COc1ccc(C(=O)/C=C/c2ccccc2OC)c(OC(=O)c2ccc([N+](=O)[O-])cc2)c1,-332*
Cc1ccc(SCn2nnc3ccccc3c2=O)c(C)c1,-147*
Cc1ccc(C(=O)Cn2c(=N)n(N)c3ccccc32)cc1,-166*
NC(=O)c1c(NC(=O)c2ccco2)sc2c1CCC2,-277*
SMILES,aSyn UTR act
Cc1nc2ccccc2c(=O)n1NC(=O)/C=C/c1ccccc1Cl,-138*
Clc1nc(-c2ccccn2)nc2scc(-c3ccccc3)c12,-206*
CCN(CC)CCNc1cc(C)nc2c1C(=O)C(=O)C=C2N1CCCCC1,81
Cn1c(SCc2ccc(F)cc2)nnc1-c1ccccn1,-168*
CC(=O)C1=C(C)NC(SCC(=O)c2cc(Cl)ccc2Cl)=C(C#N)C1c1ccco1 (stereo unspecified),-130*
CCOC(=O)c1c(C)[nH]c(N=Nc2ccccc2C)c1C,-213*
CCSc1nnc(-c2ccc(Cl)cc2Cl)o1,-260*
O=C(CC(Nc1ccc(F)cc1)c1ccccc1)c1ccccc1 (stereo unspecified),-89*
O=C(N/N=C/c1ccccc1F)NC12CC3CC(CC(C3)C1)C2,-115*
c1csc(-c2noc(CN3CCc4sccc4C3)n2)c1,-69*
CC(C)c1cc(C(=O)Nc2cc(Br)ccc2O)no1,-291*
Cc1csc(C(C#N)C(=O)c2cc3ccccc3o2)n1 (stereo unspecified),-145*
Cc1cccc(C(=O)O/N=C(\N)c2ccc(Br)cc2)c1,-211*
CC(=O)c1cccc(NC(=O)/C=C/c2ccc([N+](=O)[O-])s2)c1,-326*
Cc1cccc(NCc2cccc3ccccc23)n1,-67*
CC1=CC(=C2C(=O)c3ccccc3C2=O)C=C(C)N1C,-132*
CC1CN(C(=O)c2cccc(COc3ccccc3Cl)c2)CC(C)O1 (stereo unspecified),-145*
COc1cccc(NC(=O)c2ccc(NC(=O)C(C)C)cc2)c1,-115*
O=c1c2c3c(sc2nc2n1CCCCC2)CCCC3,-124*
Cn1c(NC(=O)/C=C\c2ccccc2)cc(=O)n(C)c1=O,-137*
O=C(NC1CCCC1)c1noc2c1CCCCC2,-134*
FC(F)Sc1ccc(N=C2NN=C(c3ccc4c(c3)OCCO4)CS2)cc1,-127*
Nc1c(C(=O)Nc2ccc3c(c2)OCCO3)nnn1Cc1ccc(Cl)cc1,-212*
CCc1c(C)sc(NC(=O)c2cc(C)on2)c1C#N,-103*
C/C(=N\NC(=O)c1ccc2c(c1)OCCO2)c1ccccc1,73
SMILES,aSyn UTR act
O=[N+]([O-])c1ccc(Nc2ccc3ccccc3c2)nc1,-168*
Clc1ccc(N2CCN(/N=C/c3cccnc3)CC2)cc1,-67*
O=c1c2c(nc3cc(-c4ccc(F)cc4)[nH]n13)CCC2,-87*
CC(C)N(C(C)C)S(=O)(=O)c1ccc(N2CCc3ccccc3C2)nc1,-150*
Clc1ccc(N=C2SCC3CCCCN23)cc1 (stereo unspecified),-145*
CCN(CC)S(=O)(=O)c1cc(NC(=O)c2ccc(Br)s2)ccc1C,-95*
N#C/C(=N\Nc1ccc(F)cc1)C(=N)N1CCCCC1,-111*
CN1CCN(c2ccc(-c3cccc(NC(=O)COc4ccc(Cl)cc4)c3)nn2)CC1,-131*
